{
  "source": "the supplement of paper PMC11732987",
  "about": "“Enantioselective OTUD7B fragment discovery through chemoproteomics screening and high-throughput optimisation” (Communications Chemistry, 2025)",
  "assay_in_all_cases": "log2 ratio of Biotin-Ahx-Ub-VS probe labelling (fragment/DMSO); higher = less target engagement (more negative = stronger competition), active = hit call of the paper (q ≤ 0.05, log2 ratio ≤ -1)",
  "conditions_in_all_cases": "compound concentration: 200 uM; treatment time: 3 h",
  "key": {"OTUD6B": {"target": "T1, OTUD6B (UniProt Q8N6M0)", "T1 sequence (whole entry)": "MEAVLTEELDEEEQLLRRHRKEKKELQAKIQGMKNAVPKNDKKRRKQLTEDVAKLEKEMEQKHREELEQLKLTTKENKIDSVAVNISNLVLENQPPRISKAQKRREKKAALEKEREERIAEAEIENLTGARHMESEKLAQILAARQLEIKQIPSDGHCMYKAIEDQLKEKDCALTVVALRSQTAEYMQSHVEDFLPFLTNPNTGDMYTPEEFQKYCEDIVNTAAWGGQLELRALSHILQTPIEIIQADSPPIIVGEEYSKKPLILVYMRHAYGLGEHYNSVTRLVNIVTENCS", "procedure,_shortened": "(§1)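 HEK293T lysate, 495 µg per sample in Tris/CHAPS/IGEPAL buffer with protease inhibitors, was treated in triplicate with fragment at 200 µM or vehicle for 3 h and then with Biotin-Ahx-Ub-VS at 0.5 µM final for 1 h. Labelled DUBs were NeutrAvidin-enriched, digested with LysC and trypsin, and run by diaPASEF LC-MS/MS. Spectronaut label-free quantities were global-median-normalised, and values are average log2 fragment/vehicle ratios by unpaired t-test on proteins with ≥2 unique peptides.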"}, "OTUD7B": {"target": "T2, OTUD7B (UniProt Q6GQQ9)", "T2 sequence (whole entry)": "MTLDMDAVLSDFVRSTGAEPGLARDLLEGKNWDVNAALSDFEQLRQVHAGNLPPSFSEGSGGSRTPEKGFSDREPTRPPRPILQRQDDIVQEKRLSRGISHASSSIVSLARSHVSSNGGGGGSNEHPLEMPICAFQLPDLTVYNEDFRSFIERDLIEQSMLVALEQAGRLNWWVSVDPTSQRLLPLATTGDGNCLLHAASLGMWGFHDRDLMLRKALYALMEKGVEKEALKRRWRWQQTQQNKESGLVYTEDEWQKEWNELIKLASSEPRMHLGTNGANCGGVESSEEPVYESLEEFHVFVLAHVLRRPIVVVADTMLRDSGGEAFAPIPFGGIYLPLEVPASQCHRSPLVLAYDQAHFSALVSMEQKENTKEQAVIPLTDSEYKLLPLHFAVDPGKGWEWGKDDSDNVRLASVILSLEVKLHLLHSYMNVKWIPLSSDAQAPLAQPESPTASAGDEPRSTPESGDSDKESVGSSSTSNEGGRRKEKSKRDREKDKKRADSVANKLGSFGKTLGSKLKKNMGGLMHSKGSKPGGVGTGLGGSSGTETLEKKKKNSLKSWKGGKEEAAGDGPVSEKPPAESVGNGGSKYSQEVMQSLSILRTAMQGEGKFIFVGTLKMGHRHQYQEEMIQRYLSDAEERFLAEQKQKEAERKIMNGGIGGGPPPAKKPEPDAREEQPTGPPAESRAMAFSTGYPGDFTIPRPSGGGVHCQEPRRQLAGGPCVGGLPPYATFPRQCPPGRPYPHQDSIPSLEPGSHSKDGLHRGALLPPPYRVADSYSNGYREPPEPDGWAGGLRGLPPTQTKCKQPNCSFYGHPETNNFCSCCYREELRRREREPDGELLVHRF", "procedure,_shortened": "as §1"}, "PRPF8": {"target": "PRPF8 (UniProt Q6P2Q9)", "procedure,_shortened": "as §1"}, "PSMD7": {"target": "T3, PSMD7 (UniProt P51665)", "T3 sequence (whole entry)": "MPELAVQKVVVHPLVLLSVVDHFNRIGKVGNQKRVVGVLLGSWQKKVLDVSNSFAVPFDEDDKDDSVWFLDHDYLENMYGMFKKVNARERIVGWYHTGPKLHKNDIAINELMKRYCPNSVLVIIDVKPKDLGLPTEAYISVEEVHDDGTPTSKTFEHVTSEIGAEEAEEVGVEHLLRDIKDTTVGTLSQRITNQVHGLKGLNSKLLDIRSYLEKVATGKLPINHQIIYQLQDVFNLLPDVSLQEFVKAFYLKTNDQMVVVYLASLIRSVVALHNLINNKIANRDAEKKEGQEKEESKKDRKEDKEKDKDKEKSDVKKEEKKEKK", "procedure,_shortened": "as §1"}, "UCHL1": {"target": "UCHL1 (UniProt P09936)", "sequence (P09936 whole entry, looked up)": "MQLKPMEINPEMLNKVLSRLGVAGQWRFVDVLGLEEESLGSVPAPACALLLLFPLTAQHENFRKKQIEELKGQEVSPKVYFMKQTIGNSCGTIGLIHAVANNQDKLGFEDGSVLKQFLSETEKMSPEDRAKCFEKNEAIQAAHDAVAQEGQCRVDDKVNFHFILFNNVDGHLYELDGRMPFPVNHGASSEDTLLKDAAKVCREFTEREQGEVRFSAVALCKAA", "procedure,_shortened": "as §1"}, "UCHL3": {"target": "T4, UCHL3 (UniProt P15374)", "T4 sequence (whole entry)": "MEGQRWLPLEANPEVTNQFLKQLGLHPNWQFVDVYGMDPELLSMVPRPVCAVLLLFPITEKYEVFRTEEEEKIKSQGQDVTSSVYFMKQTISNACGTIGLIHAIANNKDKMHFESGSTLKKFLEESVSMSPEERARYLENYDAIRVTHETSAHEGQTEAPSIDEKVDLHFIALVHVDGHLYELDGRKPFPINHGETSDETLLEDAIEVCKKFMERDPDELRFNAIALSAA", "procedure,_shortened": "as §1"}, "UCHL5": {"target": "T5, UCHL5 (UniProt Q9Y5K5)", "T5 sequence (whole entry)": "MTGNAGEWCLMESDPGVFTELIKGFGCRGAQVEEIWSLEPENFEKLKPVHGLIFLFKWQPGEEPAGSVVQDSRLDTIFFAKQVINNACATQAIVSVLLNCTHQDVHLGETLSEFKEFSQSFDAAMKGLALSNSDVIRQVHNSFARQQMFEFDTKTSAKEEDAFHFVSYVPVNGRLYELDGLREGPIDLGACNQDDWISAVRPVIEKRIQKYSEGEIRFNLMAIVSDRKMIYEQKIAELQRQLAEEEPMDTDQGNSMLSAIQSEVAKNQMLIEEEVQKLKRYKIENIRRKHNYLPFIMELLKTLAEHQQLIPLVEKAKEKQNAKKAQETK", "procedure,_shortened": "as §1"}, "USP10": {"target": "USP10 (UniProt Q14694)", "sequence (Q14694 whole entry)": "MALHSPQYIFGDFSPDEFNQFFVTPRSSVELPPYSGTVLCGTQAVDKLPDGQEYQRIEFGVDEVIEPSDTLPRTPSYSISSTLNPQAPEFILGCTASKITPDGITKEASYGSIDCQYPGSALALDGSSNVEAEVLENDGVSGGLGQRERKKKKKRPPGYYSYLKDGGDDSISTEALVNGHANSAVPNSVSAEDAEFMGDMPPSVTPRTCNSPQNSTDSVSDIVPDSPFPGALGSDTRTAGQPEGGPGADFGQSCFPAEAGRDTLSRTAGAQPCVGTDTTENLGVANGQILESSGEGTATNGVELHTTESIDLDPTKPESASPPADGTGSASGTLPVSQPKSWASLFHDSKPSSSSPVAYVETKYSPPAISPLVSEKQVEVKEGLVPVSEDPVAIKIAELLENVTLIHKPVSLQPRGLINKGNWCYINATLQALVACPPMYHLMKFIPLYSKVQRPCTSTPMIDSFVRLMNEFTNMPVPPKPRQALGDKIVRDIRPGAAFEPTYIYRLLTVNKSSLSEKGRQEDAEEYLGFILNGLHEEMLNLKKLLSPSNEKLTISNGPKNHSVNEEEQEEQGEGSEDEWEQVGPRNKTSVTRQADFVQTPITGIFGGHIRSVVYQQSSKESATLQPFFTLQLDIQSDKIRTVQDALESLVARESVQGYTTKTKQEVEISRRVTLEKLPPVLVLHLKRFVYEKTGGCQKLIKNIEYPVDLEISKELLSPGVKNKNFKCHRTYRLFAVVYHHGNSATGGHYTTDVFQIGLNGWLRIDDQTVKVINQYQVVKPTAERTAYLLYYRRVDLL", "procedure,_shortened": "as §1"}, "USP15": {"target": "T6, USP15 (UniProt Q9Y4E8)", "T6 sequence (whole entry)": "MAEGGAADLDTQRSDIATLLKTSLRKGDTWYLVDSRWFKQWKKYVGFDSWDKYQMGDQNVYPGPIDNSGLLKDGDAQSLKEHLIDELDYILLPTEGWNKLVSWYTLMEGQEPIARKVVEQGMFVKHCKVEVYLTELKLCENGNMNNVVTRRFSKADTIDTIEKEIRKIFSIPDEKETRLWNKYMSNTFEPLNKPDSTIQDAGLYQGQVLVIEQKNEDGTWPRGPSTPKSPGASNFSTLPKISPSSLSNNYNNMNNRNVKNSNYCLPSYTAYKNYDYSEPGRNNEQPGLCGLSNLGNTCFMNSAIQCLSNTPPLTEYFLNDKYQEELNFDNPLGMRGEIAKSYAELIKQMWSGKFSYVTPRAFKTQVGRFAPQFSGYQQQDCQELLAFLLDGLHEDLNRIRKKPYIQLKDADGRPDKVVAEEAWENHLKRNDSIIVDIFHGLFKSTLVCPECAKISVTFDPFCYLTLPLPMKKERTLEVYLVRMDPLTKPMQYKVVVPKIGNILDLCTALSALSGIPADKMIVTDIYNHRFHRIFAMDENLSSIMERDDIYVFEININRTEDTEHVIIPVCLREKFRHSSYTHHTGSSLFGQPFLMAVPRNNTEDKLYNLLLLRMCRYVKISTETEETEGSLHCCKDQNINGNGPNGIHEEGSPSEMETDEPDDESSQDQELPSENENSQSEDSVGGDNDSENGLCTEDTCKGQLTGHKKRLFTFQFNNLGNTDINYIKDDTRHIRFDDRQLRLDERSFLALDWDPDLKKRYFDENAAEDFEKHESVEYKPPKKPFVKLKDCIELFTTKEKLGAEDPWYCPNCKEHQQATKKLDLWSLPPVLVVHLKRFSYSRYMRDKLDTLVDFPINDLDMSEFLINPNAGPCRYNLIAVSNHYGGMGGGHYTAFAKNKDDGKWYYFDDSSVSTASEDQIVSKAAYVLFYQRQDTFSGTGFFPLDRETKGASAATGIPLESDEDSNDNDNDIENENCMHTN", "procedure,_shortened": "as §1"}, "USP16": {"target": "USP16 (UniProt Q9Y5T5)", "sequence (Q9Y5T5 whole entry, looked up)": "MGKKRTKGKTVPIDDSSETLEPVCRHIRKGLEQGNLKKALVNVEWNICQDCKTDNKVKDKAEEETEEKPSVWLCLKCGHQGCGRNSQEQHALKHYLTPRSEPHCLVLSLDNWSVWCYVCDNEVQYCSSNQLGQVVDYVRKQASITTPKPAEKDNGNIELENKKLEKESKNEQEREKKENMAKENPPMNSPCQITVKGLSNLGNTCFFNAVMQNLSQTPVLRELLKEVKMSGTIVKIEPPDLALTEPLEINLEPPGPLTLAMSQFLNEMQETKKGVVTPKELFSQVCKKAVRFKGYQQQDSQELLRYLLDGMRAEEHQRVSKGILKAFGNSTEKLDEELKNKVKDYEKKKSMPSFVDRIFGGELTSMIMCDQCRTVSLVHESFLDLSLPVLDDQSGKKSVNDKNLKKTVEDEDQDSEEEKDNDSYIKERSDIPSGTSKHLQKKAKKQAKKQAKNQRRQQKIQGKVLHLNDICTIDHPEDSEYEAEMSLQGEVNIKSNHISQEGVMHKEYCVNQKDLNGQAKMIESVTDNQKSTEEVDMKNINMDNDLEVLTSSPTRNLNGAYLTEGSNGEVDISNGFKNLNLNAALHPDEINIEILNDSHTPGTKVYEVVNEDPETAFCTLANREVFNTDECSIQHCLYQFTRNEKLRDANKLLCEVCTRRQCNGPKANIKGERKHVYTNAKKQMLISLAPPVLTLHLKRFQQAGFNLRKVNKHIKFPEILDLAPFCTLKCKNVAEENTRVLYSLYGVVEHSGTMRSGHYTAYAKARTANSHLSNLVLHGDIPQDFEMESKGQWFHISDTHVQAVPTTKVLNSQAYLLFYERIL", "procedure,_shortened": "as §1"}},
  "note": "Unmarked numbers belong to inactive results.",
  "data": [
    {"compound": "O=C(CCl)N[C@H]1CCS(=O)(=O)c2ccccc21", "values": [
      {"measurement": "log2 ratio of Biotin-Ahx-Ub-VS probe labelling", "setting": "OTUD6B", "result": -0.0586},
      {"measurement": "log2 ratio of Biotin-Ahx-Ub-VS probe labelling", "setting": "OTUD7B", "result": "-1.71 (active)"},
      {"measurement": "log2 ratio of Biotin-Ahx-Ub-VS probe labelling", "setting": "PRPF8", "result": 0.0359},
      {"measurement": "log2 ratio of Biotin-Ahx-Ub-VS probe labelling", "setting": "PSMD7", "result": -0.0772},
      {"measurement": "log2 ratio of Biotin-Ahx-Ub-VS probe labelling", "setting": "UCHL1", "result": "-1.5 (active)"},
      {"measurement": "log2 ratio of Biotin-Ahx-Ub-VS probe labelling", "setting": "UCHL3", "result": 0.351},
      {"measurement": "log2 ratio of Biotin-Ahx-Ub-VS probe labelling", "setting": "UCHL5", "result": -0.0806},
      {"measurement": "log2 ratio of Biotin-Ahx-Ub-VS probe labelling", "setting": "USP10", "result": -0.109},
      {"measurement": "log2 ratio of Biotin-Ahx-Ub-VS probe labelling", "setting": "USP15", "result": -0.195},
      {"measurement": "log2 ratio of Biotin-Ahx-Ub-VS probe labelling", "setting": "USP16", "result": -0.601}
    ]}
  ]
}
